From PubChem BioAssay (NCATS) come the findings set out here.

Assay [1] can be described thus: Validation screen for small molecules that induce genotoxicity in human embryonic kidney (HEK293T) cells expressing luciferase-tagged ELG1 (AID 493106). Further: 0% is about no effect. A digest of the protocol:
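ELG1-luciferase reporter readout (ONE-Glo, 30 min, room temperature) after 16 hr compound treatment at 37 °C of HEK293T cells at 2,000 per well. Rising luminescence flags genotoxic stress.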

Assay [2] deals with ATPase family AAA domain-containing protein 5 (Homo sapiens) (UniProt Q96QE3). Briefly: Validation screen for small molecules that inhibit ELG1-dependent DNA repair in human embryonic kidney (HEK293T) cells expressing luciferase-tagged ELG1 (AID 493107). Further: nearly all actives have a fitted effect of over 70% in size. Further: potency means the concentration at half of the fitted maximal effect. A digest of the protocol: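 Luciferase read-out, ONE-Glo, 30 min at room temperature, follows 16 h co-exposure at 37 C of compound and the DNA-damaging agent 5-fluorouridine. Cells: HEK293T with ELG1-luciferase fusion, 2,000 per well, DMSO as vehicle.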

Assay [3] concerns the target Thyrotropin-releasing hormone receptor (Homo sapiens) (UniProt P34981). As to the kind of experiment: qHTS for Small Molecule Agonists and Allosteric Enhancers of Human TRH Receptor: Validation Screen for Agonists (AID 493127;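 active means calcium activation more than 3 SD above the typical response in the agonist read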;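 further: intracellular calcium rise by fluo-8 fluorescence before TRH EC20 addition; 0% is about no effect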). The note with it: TRH receptor agonist cell assay; at 2 µM; stronger effect = higher value. The method in brief: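 Compound-evoked intracellular calcium release in fluo-8-loaded TRHR cells, read kinetically on FDSS (Ex 480/Em 530, 1 s/cycle) after 23 nL pintool transfer. Agonist phase preceded 10 nM TRH EC20 addition.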
A general note: Quantitative high-throughput screening tests each substance at several concentrations.

Assay [4] can be described thus: Nrf2 qHTS screen for inhibitors: Validation (AID 493153; active means well fitted inhibition curve with a large enough effect in the main read-out, with a control signal flat, not every such curve was filed as active). The note with it: Potency: luciferase luminescence; viability change: measured here: cytotoxicity max response. The method in brief:
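Concentration-response on A549 ARE_Fluc reporter cells exposed 18-24 h at 37 C, 5% CO2. Cytotoxicity read first by CellTiter-Fluor fluorescence (Ex 405/Em 525), then Nrf2 inhibition by BugLite luminescence after 15 min.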

Assay [5] in a line: qHTS for Inhibitors of Cell Surface uPA Generation: Validation Assay (AID 493164).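 Further: RAW 264.7 macrophage cells exposed to compound for 18 h; 0% is about no effect.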 The method in brief:
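ATP-Lite luminescence read-out: ATP remains high when uPA activity-dependent LF translocation into the cytoplasm is blocked. RAW 264.7 cells, 18 h compound exposure at 37 C; 7-point titration, 2.45 nM to 38.3 uM final.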

Assay [6] deals with Galactokinase (Homo sapiens) (UniProt P51570). As to the kind of experiment: qHTS Validation Assay for Inhibitors of Human Galactokinase (GALK) (AID 493189). Further: 0% is about no effect. A digest of the protocol: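 GALK (5 nM) with 35 uM ATP and 100 uM galactose in HEPES pH 8.0 with MgCl2, NaCl, DTT and BSA. Reaction ran 1 h at room temperature. Residual ATP read by Kinase-Glo Plus luminescence.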
Assay [7] in a line: Validation screen for small molecules that induce DNA re-replication in SW480 colon adenocarcinoma cells (AID 504364). Further: 0% is about no effect. The method in brief:
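Image-based DNA content read-out: Hoechst stain 40 min, total nuclear fluorescence intensity (ex 405 nm, em 500-530 nm) after 48 h compound exposure of 250 SW480 cells/well at 37 C, 5% CO2, versus DMSO vehicle.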

Assay [8] deals with phosphoglycerate mutase (Leishmania major) (UniProt Q4Q090). Briefly: qHTS Validation Assay to Find Inhibitors of Phosphoglycerate Mutase (AID 504548).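 Further: end-point luminescence from Kinase-GloPlus after the PGAM reaction; series mostly up to about 58 µM; on the % scale 0 is the no-effect control and ±100 the full control effect.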 The method in brief: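 Inhibition of L. major PGAM was assessed by Kinase-GloPlus luminescence following a 45-minute room-temperature reaction with enzyme at 1.25nM final.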
The target in assay [9] is Ubiquitin carboxyl-terminal hydrolase 1 (Homo sapiens) (UniProt O94782). Briefly: Inhibitors of USP1/UAF1: Pilot qHTS (AID 504865).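 Further: rhodamine fluorescence freed from ubiquitin-rhodamine substrate followed over time; top concentration of the series differs between compounds; on the % scale 0 is the no-effect control and ±100 the full control effect; nearly all actives have a fitted effect of over 35% in size.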 The method in brief:
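USP1/UAF1 complex at 1 nM preincubated 15 min at room temperature with compound, then Ub-Rho substrate added at 150 nM final. Fluorescence (480/540 nm) read kinetically in 50 mM HEPES pH 7.8, 0.5 mM EDTA, 1 mM TCEP, 0.1 mg/ml BSA, 0.01% Tween-20.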

Assay [10] in a line: qHTS for Inhibitors of ATXN expression: Validation (AID 588378). Further: series mostly up to about 57 µM; on the % scale 0 is the no-effect control and ±100 the full control effect; nearly all actives have a fitted effect of over 75% in size. The method in brief:
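HEK293 cells carrying ATXN2-firefly luciferase reporter, treated with compound 24 h at 37 °C. Viability read first by CellTiter-Fluor (405/525 nm), then reporter expression by Bright-Glo luminescence; controls were a known ATXN2 expression inhibitor and a luciferase inhibitor.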

Assay [11] concerns the target Phosphoglycerate kinase, glycosomal (Trypanosoma brucei brucei) (UniProt P07378). As to the kind of experiment: qHTS Validation Assay to Find Inhibitors of Phosphoglycerate Kinase (AID 504547).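 Further: control wells lack PGK and mark full inhibition.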 The method in brief:
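In TEA buffer (100mM, pH 7.6) containing 5mM MgCl2 and 0.01% Tween-20, the GAPDH-coupled PGK reaction proceeded for 60 minutes at room temperature before a single luminescence reading using Kinase-Glo Plus.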

For assay [12], the target named is Peptidyl-prolyl cis-trans isomerase NIMA-interacting 1 (Homo sapiens) (UniProt Q13526). Briefly: qHTS Validation Assay to Find Inhibitors of Pin1 (AID 504536; active means well fitted inhibition curve with a large enough effect in the polarisation, with a control signal flat, not every such curve was filed as active; the % refers to the polarisation;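 further: 0% = full Pin1 enzyme wells and -100% = no-enzyme wells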). The method in brief:
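Fluorescence polarization competition: compounds (titration) displace HiFluor-488-labeled Pin1-1b peptide from Pin1 (0.3 uM final) in pH 7.5 HEPES buffer with DTT, 10 min at room temperature; %Activity normalized to no-enzyme wells, curves fitted.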

Assay [13] has as its target DNA dC->dU-editing enzyme APOBEC-3G (Homo sapiens) (UniProt Q9HC16). As to the kind of experiment: qHTS for inhibitors of Vif-A3G interactions: Validation (AID 588379). Further: 0% is about no effect. The method in brief:
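Yellow fluorescence (Ex 488, Em 500-530) of Vif-coexpressing HeLa A3G-eYFP cells, scanned by Acumen cytometer, reports blocked A3G degradation. Cells plated at 700/well overnight at 37 deg C before compound addition, then a further overnight compound incubation at 37 deg C.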

For assay [14], the target named is ATP-dependent 6-phosphofructokinase (Trypanosoma brucei brucei) (UniProt O15648). As to the kind of experiment: qHTS Assay to Find Inhibitors of T. brucei phosphofructokinase: hit validation (AID 492961).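 Further: luminescence reports ADP formed as PFK phosphorylates fructose-6-phosphate with ATP; series mostly up to about 51 µM; on the % scale 0 is the no-effect control and ±100 the full control effect.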 The method in brief: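 Percent activity derived from corrected luminescence, normalized between 0x and 1x enzyme controls, then fitted to concentration-response curves. Conditions: 1.25 nM PFK, 0.1 mM ATP, 0.5 mM F6P, 45 min RT.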

Assay [15] has as its target Estrogen receptor (Homo sapiens) (UniProt P03372). Briefly: qHTS assay for small molecule antagonists of estrogen receptor alpha signaling (AID 588513; active means well fitted curve in the direction sought with a large enough effect in the signal ratio, with a control signal flat, not every such curve was filed as active; the % refers to the signal ratio; further: on the % scale 0 is the no-effect control and ±100 the full control effect). A digest of the protocol:
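ER-alpha-UAS-bla GripTite HEK 293 cells in 2% charcoal/dextran-treated FBS medium; compounds titrated (1:2, duplicate), then stimulated with 0.5 nM 17-beta-estradiol for 18 h at 37C. CCF4 beta-lactamase fluorescence; Hill-fit IC50 and efficacy.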

Assay [16] has the same target. Briefly: qHTS assay for small molecule agonists of estrogen receptor alpha signaling (AID 588514; calls by dose curve;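 further: 0% = vehicle only and 100% = reference agonist; nearly all actives have a fitted effect of over 70% in size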). The method in brief:
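EC50 and efficacy came from Hill fits of beta-lactamase reporter signal (CCF4 dye, 2 h at room temperature) scaled between DMSO and 20 nM 17-beta-estradiol. Agonist mode: HEK293 ER-alpha-UAS-bla cells in charcoal/dextran-stripped serum medium, 18 h compound exposure at 37 C.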

The nature of assay [17]: qHTS for Inhibitors of ATXN expression: Validation of Cytotoxic Assay (AID 588349). Further: on the % scale 0 is the no-effect control and ±100 the full control effect. The method in brief: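 Cytotoxicity counter-screen: ATP-based luminescent viability (CellTiter Glo) after 72 hr exposure of HEK293 cells to a compound titration at 37 degrees C.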

Where “and” joins values, the source holds several entries; their conditions need not be identical. Equal entries are not always repeated. Inconclusive results are not listed. Calls of active or inactive are those of the source. Unless noted, the call rests on the fitted dose curve; in most records, active means well fitted curve in the direction sought with a large enough effect; inconclusive means small, poorly fitted or top-dose-only effect, or another doubt; inactive means no such curve, though single readings can be large; an effect the other way counts as inactive or inconclusive.

Chain of Phosphoglycerate kinase, glycosomal (Trypanosoma brucei brucei) (P07378 whole entry, looked up): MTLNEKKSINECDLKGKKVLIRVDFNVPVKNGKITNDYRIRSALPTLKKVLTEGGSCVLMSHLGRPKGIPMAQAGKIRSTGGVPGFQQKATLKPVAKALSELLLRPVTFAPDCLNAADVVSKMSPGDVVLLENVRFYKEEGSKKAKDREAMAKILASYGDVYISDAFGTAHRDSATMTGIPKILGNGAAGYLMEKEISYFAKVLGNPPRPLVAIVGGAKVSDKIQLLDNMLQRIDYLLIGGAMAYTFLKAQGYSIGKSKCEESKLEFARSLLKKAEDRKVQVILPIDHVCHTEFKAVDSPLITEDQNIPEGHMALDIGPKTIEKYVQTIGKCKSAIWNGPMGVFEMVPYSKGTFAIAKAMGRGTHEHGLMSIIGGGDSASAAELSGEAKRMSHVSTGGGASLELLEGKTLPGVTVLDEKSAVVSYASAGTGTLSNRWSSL
Chain of phosphoglycerate mutase (Leishmania major) (Q4Q090 1-553): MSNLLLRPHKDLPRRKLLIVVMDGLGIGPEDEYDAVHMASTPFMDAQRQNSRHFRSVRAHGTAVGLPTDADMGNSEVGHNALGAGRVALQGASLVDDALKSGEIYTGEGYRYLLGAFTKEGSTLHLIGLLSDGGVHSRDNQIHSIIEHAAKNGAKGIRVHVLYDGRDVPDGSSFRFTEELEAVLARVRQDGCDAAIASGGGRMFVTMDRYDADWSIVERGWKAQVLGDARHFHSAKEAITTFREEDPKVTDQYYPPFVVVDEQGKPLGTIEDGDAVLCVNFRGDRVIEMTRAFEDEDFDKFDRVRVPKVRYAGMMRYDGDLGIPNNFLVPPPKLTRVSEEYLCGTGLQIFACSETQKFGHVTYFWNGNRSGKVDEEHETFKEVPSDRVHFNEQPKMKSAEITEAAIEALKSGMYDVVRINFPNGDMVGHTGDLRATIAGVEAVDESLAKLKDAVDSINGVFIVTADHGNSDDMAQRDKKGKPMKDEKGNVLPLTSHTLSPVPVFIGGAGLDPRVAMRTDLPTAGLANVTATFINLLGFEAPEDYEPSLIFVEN
Chain of Ubiquitin carboxyl-terminal hydrolase 1 (Homo sapiens) (O94782 whole entry, looked up): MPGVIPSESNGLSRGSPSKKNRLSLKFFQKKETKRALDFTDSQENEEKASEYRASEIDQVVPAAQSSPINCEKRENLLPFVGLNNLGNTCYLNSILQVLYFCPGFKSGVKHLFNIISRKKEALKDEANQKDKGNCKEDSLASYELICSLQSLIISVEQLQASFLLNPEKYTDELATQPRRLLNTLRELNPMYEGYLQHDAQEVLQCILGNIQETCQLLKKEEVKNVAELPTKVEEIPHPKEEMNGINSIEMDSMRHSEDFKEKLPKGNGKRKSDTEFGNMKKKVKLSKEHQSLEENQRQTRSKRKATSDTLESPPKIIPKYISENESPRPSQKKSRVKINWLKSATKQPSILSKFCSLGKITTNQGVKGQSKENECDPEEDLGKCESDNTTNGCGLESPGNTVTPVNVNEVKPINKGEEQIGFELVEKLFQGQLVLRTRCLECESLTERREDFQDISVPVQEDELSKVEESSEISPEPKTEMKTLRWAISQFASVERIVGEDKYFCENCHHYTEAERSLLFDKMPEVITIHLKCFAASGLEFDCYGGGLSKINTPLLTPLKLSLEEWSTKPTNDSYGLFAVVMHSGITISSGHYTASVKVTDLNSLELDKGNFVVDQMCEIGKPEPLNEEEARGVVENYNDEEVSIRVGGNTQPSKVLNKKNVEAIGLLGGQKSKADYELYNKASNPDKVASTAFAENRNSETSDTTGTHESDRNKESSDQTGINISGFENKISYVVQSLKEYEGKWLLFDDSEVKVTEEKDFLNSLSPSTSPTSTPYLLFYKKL
Chain of DNA dC->dU-editing enzyme APOBEC-3G (Homo sapiens) (Q9HC16 whole entry, looked up): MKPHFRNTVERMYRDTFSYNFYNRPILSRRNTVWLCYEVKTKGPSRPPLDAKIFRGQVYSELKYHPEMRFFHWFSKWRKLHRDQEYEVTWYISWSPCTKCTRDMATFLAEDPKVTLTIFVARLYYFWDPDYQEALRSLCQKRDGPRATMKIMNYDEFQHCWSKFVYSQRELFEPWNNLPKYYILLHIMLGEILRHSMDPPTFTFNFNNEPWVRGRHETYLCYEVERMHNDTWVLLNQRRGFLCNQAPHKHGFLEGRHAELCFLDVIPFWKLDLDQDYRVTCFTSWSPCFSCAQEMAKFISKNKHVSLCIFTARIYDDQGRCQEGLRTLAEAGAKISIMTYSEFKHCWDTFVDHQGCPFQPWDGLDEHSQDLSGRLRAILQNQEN
Chain of Estrogen receptor (Homo sapiens) (P03372 whole entry, looked up): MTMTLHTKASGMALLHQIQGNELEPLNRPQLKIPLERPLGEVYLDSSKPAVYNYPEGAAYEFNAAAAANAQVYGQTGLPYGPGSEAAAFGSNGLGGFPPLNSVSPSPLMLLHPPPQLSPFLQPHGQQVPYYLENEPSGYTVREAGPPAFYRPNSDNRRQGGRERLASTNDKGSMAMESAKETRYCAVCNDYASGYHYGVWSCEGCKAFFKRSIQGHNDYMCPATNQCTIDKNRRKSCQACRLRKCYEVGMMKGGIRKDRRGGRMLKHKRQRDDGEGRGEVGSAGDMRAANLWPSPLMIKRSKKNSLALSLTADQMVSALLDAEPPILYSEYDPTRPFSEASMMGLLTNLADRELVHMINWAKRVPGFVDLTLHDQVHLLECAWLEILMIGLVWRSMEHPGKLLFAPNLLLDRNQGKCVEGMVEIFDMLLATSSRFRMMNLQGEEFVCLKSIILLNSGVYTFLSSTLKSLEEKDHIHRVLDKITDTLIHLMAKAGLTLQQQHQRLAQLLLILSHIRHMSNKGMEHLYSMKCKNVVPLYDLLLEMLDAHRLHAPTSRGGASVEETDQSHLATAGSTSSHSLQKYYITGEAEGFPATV
Chain of Galactokinase (Homo sapiens) (P51570 whole entry, looked up): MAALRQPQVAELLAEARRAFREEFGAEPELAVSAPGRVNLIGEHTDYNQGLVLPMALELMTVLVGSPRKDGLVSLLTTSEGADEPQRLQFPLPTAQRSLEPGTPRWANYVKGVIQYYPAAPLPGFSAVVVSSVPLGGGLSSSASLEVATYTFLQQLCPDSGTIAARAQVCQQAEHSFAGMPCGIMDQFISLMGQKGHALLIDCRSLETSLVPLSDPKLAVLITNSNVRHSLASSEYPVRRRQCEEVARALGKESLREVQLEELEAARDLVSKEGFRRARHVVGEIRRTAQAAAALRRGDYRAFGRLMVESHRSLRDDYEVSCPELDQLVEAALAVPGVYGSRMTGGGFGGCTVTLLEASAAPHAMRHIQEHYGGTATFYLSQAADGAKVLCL
Chain of Peptidyl-prolyl cis-trans isomerase NIMA-interacting 1 (Homo sapiens) (Q13526 whole entry, looked up): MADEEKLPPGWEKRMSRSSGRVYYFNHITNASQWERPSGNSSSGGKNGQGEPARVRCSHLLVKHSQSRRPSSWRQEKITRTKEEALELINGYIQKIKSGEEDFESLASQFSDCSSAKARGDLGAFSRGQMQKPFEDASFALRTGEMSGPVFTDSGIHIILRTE
Chain of Thyrotropin-releasing hormone receptor (Homo sapiens) (P34981 whole entry, looked up): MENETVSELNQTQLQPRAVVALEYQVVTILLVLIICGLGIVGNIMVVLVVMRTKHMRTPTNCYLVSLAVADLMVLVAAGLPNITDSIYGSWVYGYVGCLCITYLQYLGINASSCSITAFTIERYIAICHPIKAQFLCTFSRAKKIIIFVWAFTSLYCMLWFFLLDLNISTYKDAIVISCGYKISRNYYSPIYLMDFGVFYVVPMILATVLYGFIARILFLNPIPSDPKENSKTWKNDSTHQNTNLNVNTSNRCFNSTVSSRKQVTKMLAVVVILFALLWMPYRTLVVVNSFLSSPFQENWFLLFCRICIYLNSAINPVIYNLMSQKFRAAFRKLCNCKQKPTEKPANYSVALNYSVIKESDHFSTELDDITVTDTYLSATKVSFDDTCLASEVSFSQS
Chain of ATP-dependent 6-phosphofructokinase (Trypanosoma brucei brucei) (O15648 whole entry, looked up): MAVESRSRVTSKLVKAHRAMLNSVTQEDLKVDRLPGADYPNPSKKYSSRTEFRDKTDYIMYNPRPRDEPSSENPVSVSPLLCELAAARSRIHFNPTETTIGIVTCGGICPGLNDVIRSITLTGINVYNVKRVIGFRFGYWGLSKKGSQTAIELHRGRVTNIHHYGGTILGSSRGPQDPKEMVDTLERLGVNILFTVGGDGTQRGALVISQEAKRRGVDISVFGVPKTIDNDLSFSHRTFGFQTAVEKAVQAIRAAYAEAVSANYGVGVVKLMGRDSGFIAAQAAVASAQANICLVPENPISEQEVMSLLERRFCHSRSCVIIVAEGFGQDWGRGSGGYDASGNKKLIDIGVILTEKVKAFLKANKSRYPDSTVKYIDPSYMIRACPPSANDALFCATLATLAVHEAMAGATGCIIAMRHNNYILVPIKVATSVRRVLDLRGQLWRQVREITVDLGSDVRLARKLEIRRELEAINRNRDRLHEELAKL

Regarding `CC1COc2c(N3CCN(C)CC3)c(F)cc3c(=O)c(C(=O)O)cn1c23` (centres undefined), the Potency result in [1], in [2], in assay [4], in assay [6], in [7] and in [9] was “inactive” each time. Moreover, the Potency result in assay [10] was “inactive”. The activation in assay [3] is 1% (inactive). For the same compound, the viability change in assay [4] worked out at 6.09%. Further, the compound was classed as inactive in [5] and in assay [8].

As to `Clc1ccc2c(c1)C(N1CCNCC1)=Nc1ccccc1O2`, the Potency entry in assay [1], in assay [2], in assay [6], in assay [11] and in assay [9] was “inactive” each time. Moreover, in [3], the activation is 4.19% (inactive). Besides, the compound was classed as inactive in assay [5] and in assay [8].

As to `CC(C(=O)O)c1cccc(C(=O)c2ccccc2)c1` (centres undefined), the Potency entry in assay [1], in [2], in [4], in [6], in assay [7] and in assay [12] was “inactive” throughout. Moreover, the Potency result in assay [11], in assay [9] and in assay [10] was “inactive” throughout. Besides, in assay [3], the activation was 1.12% (inactive). Also, the viability change in [4] was -3.76%. Moreover, the call in assay [5] and in assay [8] was inactive.

Consider `CN1CCC(=C2c3ccccc3C=Cc3ccccc32)CC1`, for which the Potency entry in [1], in assay [2], in [4], in assay [6], in assay [12] and in assay [11] was “inactive” throughout. Moreover, in assay [9], the Potency result is “inactive”. For the same compound, the viability change in [4] is 17%. Further, the compound was classed as inactive in assay [5], in assay [8] and in [13].

As to `OCCN1CCN(CCCN2c3ccccc3Sc3ccc(C(F)(F)F)cc32)CC1`, the Potency result in [1], in assay [2], in assay [4], in assay [6] and in assay [7] was “inactive” each time. In addition, the activation in assay [3] is 1.88% (inactive). Also, the viability change in [4] was 1.55%. In addition, the call in [5] and in [8] was inactive.

With `Cc1ccc(-c2cc(C(F)(F)F)nn2-c2ccc(S(N)(=O)=O)cc2)cc1`, in [14], the Potency result is “inactive”. In addition, in [15], the call was inactive.

With `CC(C)Cc1ccc(C(C)C(=O)O)cc1` (centres undefined), the Potency result in assay [1], in assay [2], in [4], in assay [12], in assay [9] and in [10] was “inactive” each time. In addition, the activation in assay [3] is 0.375% (inactive). In [4], the viability change was determined as 7.62%. Also, the compound was called inactive in [5], in assay [8], in assay [15] and in assay [16].

In the case of `CC(C)NCC(O)c1ccc(O)c(O)c1` (centres undefined), the Potency result in assay [1], in assay [2], in assay [4], in [6], in assay [7] and in assay [11] was “inactive” throughout. Also, the Potency result in [9] and in assay [10] was “inactive” throughout. In assay [3], the activation was 0.688% (inactive) and 0.188% (inactive). Moreover, the viability change in assay [4] is -5.16%. Besides, in assay [5], the compound was classed as inactive.

As for `Nc1ccn([C@H]2CC[C@@H](CO)O2)c(=O)n1`, the Potency result in assay [1], in assay [2], in [4], in assay [6], in assay [12] and in [9] was “inactive” throughout. Also, in assay [10], the Potency entry is “inactive”. For the same compound, the activation in [3] is 0.938% (inactive). The viability change in assay [4] is -1.24%. The result in assay [5], in assay [8], in assay [13], in assay [15] and in assay [16] was inactive.

Consider `CC(C)NCC(O)COc1ccc(CCOCC2CC2)cc1` (centres undefined), for which the Potency result in assay [1], in [2], in [4], in [6], in [7] and in [12] was “inactive” throughout. For the same compound, the Potency result in assay [11], in assay [9] and in assay [10] was “inactive” in each case. The viability change in [4] was -1.98%. Besides, the outcome in assay [5] and in assay [8] was inactive.

As to `Clc1ccc(C(c2ccccc2Cl)C(Cl)Cl)cc1` (centres undefined), the Potency result in assay [1], in assay [2], in assay [6], in assay [9] and in assay [10] was “inactive” in each case. In addition, the activation in [3] was 1.38% (inactive). The result in assay [5], in assay [8] and in assay [17] was inactive.

As to `COc1cc2nc(N3CCN(C(=O)C4COc5ccccc5O4)CC3)nc(N)c2cc1OC` (centres undefined), the Potency entry in assay [1], in [4], in assay [6], in assay [7] and in assay [10] was “inactive” throughout. The Potency in [2] was 23.1 µM (active). The viability change in assay [4] was -11.8%. Also, the compound was classed as inactive in [5] and in assay [8].

`NC(=O)OCC(COC(N)=O)c1ccccc1`: the Potency entry in assay [1], in assay [2], in assay [4], in [6], in [9] and in assay [10] was “inactive” throughout. For the same compound, the activation in [3] is 0.5% (inactive). Further, the viability change in assay [4] amounted to 2.5%. Further, the compound was classed as inactive in [5], in assay [8] and in assay [13].

Consider `CC(CCc1ccc(O)cc1)NCCc1ccc(O)c(O)c1` (centres undefined), for which the Potency entry in [1], in assay [2], in assay [4], in assay [6], in assay [7] and in assay [12] was “inactive” each time. In assay [9], the Potency entry is “inactive”. Besides, in [3], the activation is 1.06% (inactive). For the same compound, in [4], the viability change stood at 2.92%. The call in assay [5] and in [8] was inactive.

Consider `CC12CC3CC(C)(C1)CC(N)(C3)C2`, for which the Potency entry in [1], in assay [2], in assay [4], in [6], in assay [7] and in [9] was “inactive” in each case. For the same compound, in assay [10], the Potency result is “inactive”. In addition, in assay [4], the viability change was -3.89%. For the same compound, the result in assay [5], in assay [8] and in assay [17] was inactive.
